# In PubChem BioAssay (Tox21):
# Where “and” joins values, the source holds several entries; their conditions need not be identical. Equal values may be shown once. Records with an inconclusive call do not appear. A call without a number means that no potency is given here. Values without a mark were called inactive. Calls of active or inactive are those of the source. Unless noted, calls come from the whole dose curve.
# Columns and labels:
# [1] = qHTS assay to identify small molecule antagonists of the thyroid receptor (TR) signaling pathway (AID 743065; active = well fitted curve in the direction sought with a large enough effect in the repeat runs; an effect the other way counts as inactive or inconclusive; note: nearly all actives have a fitted effect of over 55% in size; note: potency is the fitted concentration of half-maximal effect)
# Method in brief: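 Antagonism measured as loss of luciferase signal in GH3 cells stably carrying a TRE-luciferase reporter, co-treated with compound and T3 (1 nM final) for 23.5 h at 37 C. Viability was read in the same well by CellTiter-Fluor.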
# [2] = tested on: thyroid hormone receptor (rat, GH3 cells); experiment: qHTS assay to identify small molecule agonists of the thyroid receptor (TR) signaling pathway (AID 743066); note: potency is the fitted concentration of half-maximal effect
# [3] = biological target: Estrogen receptor (Homo sapiens) (UniProt P03372); experiment: qHTS assay to identify small molecule antagonists of the estrogen receptor alpha (ER-alpha) signaling pathway (AID 743069; active = well fitted curve in the direction sought with a large enough effect in the signal ratio in the repeat runs, not every such curve was filed as active; the % refers to the signal ratio)
# Method in brief: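 Compound effects are measured against 17beta-estradiol stimulation in HEK293 cells with a UAS-controlled beta-lactamase reporter for ER-alpha. Exposure lasts 18 hr at 37C; LiveBLAzer B/G FRET substrate follows for 2 hr at room temperature.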
# [4] = qHTS assay to identify small molecule antagonists of the estrogen receptor alpha (ER-alpha) signaling pathway - cell viability counter screen (AID 743074);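 note: HEK293 cells carrying ER-alpha-UAS-bla reporter stimulated with 17beta-estradiol; nearly all actives have a fitted effect of over 45% in size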
# [5] = biological target: Estrogen receptor (Homo sapiens) (UniProt P03372); experiment: qHTS assay to identify small molecule agonists of the estrogen receptor alpha (ER-alpha) signaling pathway (AID 743075)
# [6] = biological target: Estrogen receptor (Homo sapiens) (UniProt P03372); experiment: qHTS assay to identify small molecule agonists of the estrogen receptor alpha (ER-alpha) signaling pathway using the BG1 cell line (AID 743079; active = well fitted curve in the direction sought with a large enough effect in the repeat runs; an effect the other way counts as inactive or inconclusive; note: nearly all actives have a fitted effect of over 20% in size; note: potency is the fitted concentration of half-maximal effect); details: BG1Luc4E2 cells, ERE-luciferase agonist, 22 h
# [7] = qHTS assay to identify small molecule antagonists of the estrogen receptor alpha (ER-alpha) signaling pathway using the BG1 cell line (AID 743080);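 note: BG1 cells stimulated with 17beta-estradiol alongside compound; nearly all actives have a fitted effect of over 25% in size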; note: potency is the fitted concentration of half-maximal effect
# Method in brief: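 Seeding, 24 h rest, compound transfer from DMSO, 17beta-estradiol addition, 21.5 h incubation, CellTiter-Fluor (30 min, 37 C), then ONE-Glo (30 min, room temperature): this sequence was run on BG1-Luc-4E2 reporter cells.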
# [8] = qHTS assay to identify small molecule antagonists of the estrogen receptor alpha (ER-alpha) signaling pathway using the BG1 cell line - cell viability counter screen (AID 743081; active = well fitted curve in the direction sought with a large enough effect in the repeat runs; an effect the other way counts as inactive or inconclusive;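 note: compound given together with 17beta-estradiol as the ER stimulus; nearly all actives have a fitted effect of over 45% in size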)
# Aromatase (Homo sapiens) = Aromatase (Homo sapiens) (UniProt P11511); experiment: qHTS assay to identify aromatase inhibitors (AID 743083; active = well fitted curve in the direction sought with a large enough effect in the repeat runs; an effect the other way counts as inactive or inconclusive; note: nearly all actives have a fitted effect of over 55% in size)
# Sequence of Aromatase (Homo sapiens) (P11511 whole entry, looked up): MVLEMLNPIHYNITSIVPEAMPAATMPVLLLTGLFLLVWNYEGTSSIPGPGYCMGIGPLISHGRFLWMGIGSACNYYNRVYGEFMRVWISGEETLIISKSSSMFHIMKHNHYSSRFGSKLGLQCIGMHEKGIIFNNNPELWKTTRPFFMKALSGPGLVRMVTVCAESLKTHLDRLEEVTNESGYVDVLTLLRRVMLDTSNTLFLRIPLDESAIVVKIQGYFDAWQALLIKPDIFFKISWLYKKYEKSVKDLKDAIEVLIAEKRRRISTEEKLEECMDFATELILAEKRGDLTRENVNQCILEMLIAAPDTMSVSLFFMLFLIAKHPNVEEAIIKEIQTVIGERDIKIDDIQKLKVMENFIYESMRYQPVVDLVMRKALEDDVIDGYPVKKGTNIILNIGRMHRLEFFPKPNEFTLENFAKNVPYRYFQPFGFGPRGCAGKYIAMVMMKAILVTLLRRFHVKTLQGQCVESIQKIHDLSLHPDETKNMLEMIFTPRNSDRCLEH
# Sequence of Estrogen receptor (Homo sapiens) (P03372 whole entry, looked up): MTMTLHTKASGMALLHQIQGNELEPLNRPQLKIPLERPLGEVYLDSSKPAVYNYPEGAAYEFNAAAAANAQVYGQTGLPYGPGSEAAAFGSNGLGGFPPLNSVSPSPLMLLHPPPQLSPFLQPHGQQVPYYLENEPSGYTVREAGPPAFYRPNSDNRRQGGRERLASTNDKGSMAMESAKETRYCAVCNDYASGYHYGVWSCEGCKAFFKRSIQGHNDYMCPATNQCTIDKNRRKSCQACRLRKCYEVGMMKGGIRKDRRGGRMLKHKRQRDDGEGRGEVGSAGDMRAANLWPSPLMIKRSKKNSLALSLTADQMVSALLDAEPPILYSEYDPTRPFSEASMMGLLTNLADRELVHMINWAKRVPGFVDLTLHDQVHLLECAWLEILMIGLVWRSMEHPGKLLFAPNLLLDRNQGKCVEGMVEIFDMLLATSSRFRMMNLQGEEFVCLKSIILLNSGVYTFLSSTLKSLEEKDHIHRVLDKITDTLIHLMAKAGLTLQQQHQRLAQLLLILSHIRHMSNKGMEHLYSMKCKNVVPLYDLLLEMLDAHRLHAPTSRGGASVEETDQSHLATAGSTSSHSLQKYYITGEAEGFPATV
Structure (SMILES),Potency [1],Potency [2],Potency [3],outcome [4],Potency [5],activation ([6]; at 70.3 µM (top of the series)),Potency [7],Potency [8],Potency (Aromatase (Homo sapiens)),activation ([6]; at 95 µM (top of the series)) [%],Potency [6]
Cc1nnc2n1-c1sc(CCC(=O)N3CCOCC3)cc1C(c1ccccc1Cl)=NC2,inactive,inactive,inactive,inactive,inactive,-7.93% and -17.7%,inactive,inactive,inactive,,
CNNC,inactive,inactive,inactive,inactive,inactive,,inactive,inactive,inactive,-3.86,
OCCSCSCCO,inactive,inactive,inactive,inactive,inactive,-2.71%,inactive,inactive,inactive,,
O=C(Nc1ccccc1)N(Cc1ccc(Cl)cc1)C1CCCC1,21.7 µM (active),inactive,,inactive,,,,inactive,inactive,,
CC1=NNC(=O)N(/N=C/c2cccnc2)C1,inactive,inactive,,inactive,,,,inactive,inactive,,
NC(=S)C(N)=S,inactive,inactive,,inactive,inactive,-1.3%,inactive,inactive,inactive,,
COP(N)(=S)Oc1ccccc1C(=O)OC(C)C (stereo not given),inactive,inactive,inactive,inactive,inactive,,inactive,inactive,inactive,,
O=[N+]([O-])c1cccc2c([N+](=O)[O-])cccc12,inactive,inactive,,inactive,,,,inactive,inactive,,
N#Cc1c(Cl)cccc1Cl,inactive,inactive,inactive,inactive,inactive,-1.9%,inactive,inactive,inactive,,
CCOP(=S)(OCC)SCSc1ccc(Cl)cc1,inactive,inactive,inactive,inactive,inactive,,inactive,inactive,inactive,,26.6 µM (active) and 24.3 µM (active)
CC(C)(C)OC(=O)c1ncn2c1[C@@H]1CCCN1C(=O)c1c(Br)cccc1-2,inactive,inactive,,inactive,,,,inactive,inactive,,
CCOP(=S)(Oc1cnc(C(C)(C)C)nc1)OC(C)C (stereo not given),61.1 µM (active),inactive,,inactive,,,,inactive,,,
c1cc[c]([Hg][c]2ccccc2)cc1,3.06 µM (active),inactive,inactive,inactive,inactive,,,inactive,inactive,,
CN1C[C@@H](NS(=O)(=O)N(C)C)C[C@@H]2c3cccc4c3c(cn4C)C[C@H]21,inactive,inactive,,inactive,,,,inactive,,,
CC1(C)COP(Oc2ccccc2)OC1,inactive,54.5 µM (active),,inactive,,,,inactive,inactive,,
C[C@]1(O)CC[C@H]2[C@@H]3CCC4=CC(=O)CC[C@]4(C)[C@@]3(F)[C@@H](O)C[C@@]21C,,,,inactive,,,,inactive,inactive,,
COc1cc(OC)nc(NC(=O)NS(=O)(=O)c2ncccc2OCC(F)(F)F)n1,,,inactive,inactive,inactive,,inactive,inactive,inactive,,
CC(N)=S,inactive,inactive,,inactive,,,,inactive,inactive,,
O=C1CN=C(c2ccccc2)c2cc([N+](=O)[O-])ccc2N1,,inactive,inactive,inactive,inactive,-1.51%,inactive,inactive,inactive,,
CCCSC(=O)N(CCC)CCC,,inactive,,inactive,,,,inactive,inactive,,
N#CCNCC#N,inactive,,inactive,inactive,inactive,-9.97%,inactive,,inactive,,
N#CCCC#N,,inactive,inactive,inactive,inactive,-3.68%,inactive,inactive,inactive,,
CC(=O)[C@H]1CC[C@H]2[C@@H]3CC[C@H]4C[C@H](O)CC[C@]4(C)[C@H]3C(=O)C[C@]12C,,inactive,inactive,inactive,inactive,8.45%,inactive,inactive,inactive,,
COc1cccc(C(=O)NN(C(=O)c2cc(C)cc(C)c2)C(C)(C)C)c1C,,inactive,,inactive,,,,,inactive,,
Cc1ncc2n1-c1ccc(Cl)cc1C(c1ccccc1F)=NC2,,inactive,,,inactive,,11.9 µM (active),inactive,inactive,,

Structure (SMILES),Potency [1],Potency [2],Potency [3],outcome [4],Potency [5],activation ([6]; at 70.3 µM (top of the series)),Potency [7],Potency [8],Potency (Aromatase (Homo sapiens)),activation ([6]; at 95 µM (top of the series)) [%],Potency [6]
Cc1cc(C)c(C(=O)P(=O)(C(=O)c2c(C)cc(C)cc2C)c2ccccc2)c(C)c1,,inactive,,,,37.1%,inactive,inactive,inactive,,
CC(C=O)Cc1ccc2c(c1)OCO2 (stereo not given),inactive,inactive,,inactive,,,,inactive,inactive,,
Cc1cnc[nH]1,inactive,inactive,,inactive,,,,inactive,inactive,,
CN1CCN(C(=O)O[C@H]2c3nccnc3C(=O)N2c2ccc(Cl)cn2)CC1,,inactive,,inactive,,,,inactive,inactive,,
O=C(Oc1ccc(Br)cc1)N1CCN2CCC1CC2,,inactive,inactive,inactive,inactive,1.03%,,inactive,inactive,,
OC(c1ccccc1)(c1ccccc1)C1CCNCC1,,inactive,,inactive,,,,inactive,inactive,,
CN1CCC(O)(c2ccc(F)cc2)C(C(=O)c2ccc(F)cc2)C1 (stereo not given),26.6 µM (active),inactive,,inactive,,,,inactive,inactive,,
O=c1oc2ccccc2c(O)c1C1CCCc2ccccc21 (stereo not given),,inactive,inactive,inactive,inactive,-13.4%,inactive,inactive,inactive,,
CCCCOC(=O)c1ccccc1N,,,,inactive,,,,inactive,inactive,,
O=C(O)c1ccc2[nH]cc(CCCCN3CC=C(c4ccccc4)CC3)c2c1,,inactive,inactive,inactive,inactive,-2.02%,inactive,inactive,inactive,,
COC(=O)c1c(C(F)F)nc(C(F)(F)F)c(C2=NCCS2)c1CC(C)C,,inactive,inactive,inactive,inactive,0.436%,inactive,inactive,inactive,,
CC(CCc1ccccc1)NC(C)C(O)c1ccc(O)cc1 (stereo not given),,inactive,inactive,inactive,inactive,-7.77%,inactive,inactive,inactive,,
CCOP(=S)(OCC)SCSP(=S)(OCC)OCC,,inactive,inactive,inactive,inactive,,inactive,inactive,inactive,,38.6 µM (active)
CCCCOP(=O)(O)OCCCC,,inactive,inactive,inactive,,,inactive,inactive,inactive,,24.3 µM (active)
CNC(=O)N(C)c1nc2ccccc2s1,inactive,inactive,,,,,,inactive,inactive,,
CC(C)CC(N(C)C)C1(c2ccc(Cl)cc2)CCC1 (stereo not given),,inactive,,inactive,,,,inactive,inactive,,
COc1cc(C[C@@H](C)N)c(OC)cc1C,65.4 µM (active),,inactive,inactive,,,inactive,inactive,inactive,,
C1CCC(C2CCCCC2)CC1,,inactive,inactive,inactive,inactive,-17.5%,inactive,inactive,inactive,,
Cc1cc(C)nc(Nc2ccccc2)n1,,inactive,inactive,inactive,inactive,,,inactive,inactive,,
CC(C)(C)NCC(O)c1cc(Cl)c(N)c(Cl)c1 (stereo not given),inactive,inactive,,inactive,,,,,inactive,,
CCCCOC(=O)c1ccccc1C(=O)O,inactive,inactive,,inactive,,,,inactive,inactive,,
CC1(C(=O)Nc2ccc(O)c(Cl)c2Cl)CCCCC1,,inactive,,inactive,,,,inactive,,,
CCc1cc2c(s1)-n1c(C)nnc1CN=C2c1ccccc1Cl,,inactive,,inactive,inactive,,11.9 µM (active),,inactive,,
ClCC(Cl)(Cl)Cl,,,inactive,inactive,inactive,,inactive,inactive,inactive,9.47,
